Source: PubChem BioAssay (several laboratories)
Rows were chosen to be rich in hits. Some 3.9% of all compounds tested hit in one or more screens of this group.
H9c2 protect – protects H9c2 cardiomyocytes from peroxide injury. AID 588492. 360,000 tested, 0.63% active. protection from H2O2 cell death, % at 20 µM. H2O2 injury protection, ATPLite, 2 h;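 active means compounds giving at least 50% protection of heart cells from peroxide-induced death in the single-dose screen, raw or plate-pattern-corrected value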;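 further: 0% = DMSO wells with peroxide and 100% = DMSO wells without peroxide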
SUMO HTRF inh – SUMOylation inhibition. P63279. HTRF SUMOylation assay, SAE1/SAE2 + UBC9, in vitro. 290,000 tested, 0.36% active. AID 2006. inhibition, % at 35 µM; in the data active means inhibition above about 50%, passing the limit was not always enough; inconclusive means no clear call, values can overlap the other calls
Target sequence (P63279 whole entry, looked up): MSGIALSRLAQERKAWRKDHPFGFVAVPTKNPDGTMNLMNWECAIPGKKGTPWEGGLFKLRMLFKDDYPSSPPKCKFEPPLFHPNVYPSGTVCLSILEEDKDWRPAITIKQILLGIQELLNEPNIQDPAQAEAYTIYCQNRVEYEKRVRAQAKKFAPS
NTR1 agonist – agonists of human neurotensin receptor NTR1. P30989. 330,000 tested, 0.17% active. NTR1-U2OS beta-arrestin-GFP spot imaging, agonist mode. AID 493036. activation, % at 20 µM;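 active means activation at or above 40% of the spot to cytoplasm intensity ratio, with at least 20 cells analyzed; inconclusive means wells under 20 cells, flagged as cytotoxic or low count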;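 further: 0% = DMSO without peptide and 100% = 100 nM NTR1 peptide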
Target sequence (P30989 whole entry, looked up): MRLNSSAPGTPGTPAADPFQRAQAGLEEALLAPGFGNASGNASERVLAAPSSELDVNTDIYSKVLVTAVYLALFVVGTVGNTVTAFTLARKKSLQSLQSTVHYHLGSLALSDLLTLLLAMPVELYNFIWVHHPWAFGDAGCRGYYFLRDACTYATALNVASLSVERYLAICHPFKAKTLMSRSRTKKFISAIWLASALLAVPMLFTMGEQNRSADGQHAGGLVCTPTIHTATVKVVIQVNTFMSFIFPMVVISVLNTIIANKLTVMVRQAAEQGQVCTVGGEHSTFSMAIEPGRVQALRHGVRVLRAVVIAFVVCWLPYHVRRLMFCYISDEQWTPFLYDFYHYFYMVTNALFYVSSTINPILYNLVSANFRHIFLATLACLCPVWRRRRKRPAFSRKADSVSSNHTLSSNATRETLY
ALR inh – human ALR oxidase inhibition via reduced H2O2. P55789. purified ALR, DTT oxidation, H2O2 HRP-luminol luminescence. inhibition, % (test concentration not listed). 290,000 tested, 3.8% active;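 active means mean replicate inhibition above about 79%, with every replicate also reaching it, limit read from the data; inconclusive means only one of the two criteria met; inactive means mean below limit and not every replicate reaching it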
Numbers without * were called inactive; ? = inconclusive; nt = no result shown.

SMILES	H9c2 protect	SUMO HTRF inh	NTR1 agonist	ALR inh
CC(=O)/C=N/Nc1ccccc1	-0.5	9.9	-1.1	-6.4
CCOc1ccc(N=c2scc(-c3ccccc3)n2CCO)cc1	-15.6	9.8	2.0	25.2
CCCCc1cc(=O)oc2cc(OCC(=O)N3CCOCC3)ccc12	0.4	12.5	2.2	nt
O=C(Nc1ccc(Cl)cc1)NC1CCCCC1	-4.8	-19.1	1.4	-9.1
Cn1c(SCC(=O)Nc2ccc(Br)cc2)nc(O)cc1=O	0.3	11.2	-0.3	99.0*
COc1ccc(NC(=O)CSc2nncs2)cc1S(=O)(=O)N1CCCCC1	0.9	nt	-0.4	-5.2
CN(C)c1ccc(N=Nc2ccc(S(N)(=O)=O)cc2)cc1	-2.7	21.1	2.0	-14.5
O=C1c2cccc3cc([N+](=O)[O-])cc(c23)C(=O)N1/N=C/c1ccc(O)cc1O	36.1	13.0	5.6	-2.2
O=C(NCc1ccco1)c1ccccc1Nc1ccc(F)cc1	-7.0	-8.1	0.0	99.0*
Cc1ccc(-c2ccc(CCC(=O)O)n2NC(=O)c2ccco2)cc1	-5.4	-9.6	1.6	91.9*
COCCCn1cnnc1SC(C)C(=O)Nc1ccc(S(=O)(=O)N2CCOCC2)cc1 (configuration not stated)	-0.5	nt	-0.4	nt
O=C(CNC(=O)c1cccc(Br)c1)N/N=C/c1cccs1	-0.6	8.2	0.3	0.5
CC(=O)Nc1ccc(-c2ccnc3c2CC(C(=O)NCC2CC2)O3)cc1 (configuration not stated)	-2.1	nt	nt	nt
Cc1cc(=O)[nH]c(SCC(=O)Nc2ccc(F)c([N+](=O)[O-])c2)n1	11.0	-8.3	-0.5	97.9*
C=CCOC(=O)COc1ccc2c3c(c(=O)oc2c1)CCCC3	87.3*	nt	nt	nt
Cc1nc2c(C(=O)NCCc3ccccc3)c[nH]n2c(=O)c1Cl	0.7	17.4	-0.1	2.9
O=C(CSc1nc(Cc2ccccc2)nc2ccccc12)c1ccc2c(c1)OCCO2	8.4	-8.9	4.6	99.0*
O=C(OCCc1ccccc1)c1cc(O)c(O)c(O)c1	45.9	nt	-1.0	99.0*
O=C(O)CCn1c2c(c3ccccc31)CCCC2	-1.6	19.6	4.7	99.1*
CC(C)C(=O)n1nc(-c2cccnc2)nc1NCc1cccs1	-2.3	-13.8	0.0	97.1*
CCOC(=O)CSC1=NC(=O)/C(=C\c2ccc(OC(C)=O)cc2)S1	-2.5	-9.4	-0.1	99.9*
Oc1ccc(O)c(-c2cnns2)c1	-3.8	-10.0	nt	99.0*
COc1ccc(-c2nc(CS(=O)(=O)CC(=O)NCc3cccc(OC)c3OC)c(C)o2)cc1	2.8	2.3	-1.9	-0.1
Brc1ccc(-c2nn3c(-c4ccco4)nnc3s2)o1	93.8*	10.9	-1.0	2.8
CC12CCC(C(=O)N(NC(=O)c3ccc(O)cc3)C1=O)C2(C)C (configuration not stated)	-2.5	5.9	-0.8	-6.9
SMILES	H9c2 protect	SUMO HTRF inh	NTR1 agonist	ALR inh
Cc1nnsc1S(=O)c1ccc(Cl)c(Cl)c1 (configuration not stated)	0.7	0.9	-0.4	nt
Cc1cccc(NC(=S)NNC(=O)CCn2nc(C)c([N+](=O)[O-])c2C)c1	0.3	-8.8	2.5	3.5
Oc1cccc(/C=N/Nc2ncnc3c2ncn3Cc2ccccc2)c1	-6.5	5.0	-0.4	70.8
COc1ccc(S(=O)(=O)N2CCC(C(=O)NCCc3ccccc3)CC2)cc1OC	1.4	8.8	0.2	2.1
COc1cc(/C=C/C(=O)OCC(=O)NNC(=O)c2cc(Cl)ccc2OC)ccc1O	-0.5	nt	0.4	19.0
O=C(CCSCc1ccccc1Cl)NCc1ccco1	-1.5	6.8	-0.2	93.3*
CCc1ccc2c(c1)C(NC(C)=O)C(=O)N2CCN1CCOCC1 (configuration not stated)	-4.5	60.5*	0.9	nt
O=C(C1CCN(S(=O)(=O)c2cccc3cccnc23)CC1)N1CCN(C2CCCC2)CC1	3.7	4.9	-1.0	82.2*
O=C(Nc1ccc(F)cc1F)c1cc(-c2ccco2)on1	-2.0	13.3	-0.1	6.0
CC1CC(C)(C)NC(=S)N1CCC(=O)Nc1ccc2c(c1)OCCO2 (configuration not stated)	68.6*	2.0	-2.1	2.2
Cc1nc(NS(=O)(=O)c2ccccc2C)c2c3c(sc2n1)CCC3	nt	26.8	1.4	97.1*
CCOC(=O)/C(=C/C=C1\Sc2ccccc2N1CC)C(C)=O	-9.8	20.4	-1.1	87.8*
N/C(=N\N=C\c1ccc(O)c(O)c1)c1nonc1N	-12.6	1.8	-1.0	31.6
COc1ccc(CCNC(=O)CS(=O)Cc2nc(-c3ccccc3Cl)oc2C)cc1OC (configuration not stated)	-1.4	3.7	-1.9	98.2*
CCOC(=O)Cc1csc(NC(=O)Nc2cccs2)n1	-7.1	-7.8	-1.0	46.1
Cc1ccc(S(=O)(=O)Nc2ccc(O)c3ccccc23)c(C)c1	-13.8	18.4	nt	95.0*
Cc1sc2ncn(CC(=O)N3CCCCC3)c(=O)c2c1S(=O)(=O)N1CCC(C)CC1	-1.4	1.8	0.2	3.1
O=C(NC1CCCC1)C1CCCN1S(=O)(=O)c1cccc2cccnc12 (configuration not stated)	4.2	13.9	1.4	89.0*
Cc1ccc(CN(C)CCc2ccccn2)cc1	4.4	8.9	-0.3	96.2*
Cc1ccc(-c2ccc(CN3C(C(C)C)C(=O)N(Cc4cn(CC5CCCCC5)nn4)CCS3(=O)=O)cc2)cc1 (configuration not stated)	-5.0	nt	nt	nt
Cc1ccc(S(=O)(=O)N[C@@H](Cc2ccccc2)C(=O)CCl)cc1	-15.1	-12.3	8.8	97.9*
CCOc1ccc(C(=O)CCC(=O)O)cc1	-0.9	17.3	0.8	1.6
CC(C)N(Cc1nccn1C)C(=O)c1cc(COc2cccc(C(F)(F)F)c2)on1	-3.2	-12.2	-0.5	-42.2
O=c1cc(O)nc(SCc2ccccc2)n1-c1ccc(Cl)cc1	-5.1	14.2	-0.1	98.1*
CN(C(=O)CCN1C(=O)C(C)(C)Nc2ccccc21)c1ccccc1	5.3	16.6	-2.7	55.2
SMILES	H9c2 protect	SUMO HTRF inh	NTR1 agonist	ALR inh
O=C(CCc1ccccc1)NCC(=O)N/N=C/c1ccc(O)cc1O	53.1*	3.1	35.7	15.4
Cc1sc2nc[nH]c(=O)c2c1-c1ccc(F)cc1	8.6	-8.2	0.6	2.4
COc1ccc(Nc2ccc(OC)cc2)cc1	-7.3	55.9*	3.4	98.8*
CCCOc1cccc(C(=O)N/N=C/c2coc3ccccc3c2=O)c1	0.8	9.5	2.9	96.9*
COCc1cccc(-c2csc(C(C)(O)c3ccc(OC)cc3)n2)c1 (configuration not stated)	-10.2	nt	nt	nt
O=C(N/N=C1\SCC(=O)N1CCc1ccccc1)c1cccs1	-0.5	2.1	1.9	-13.2
COc1ccc(C(=O)Nc2nc(-c3ccccn3)cs2)cc1S(=O)(=O)N1CCOCC1	54.4*	nt	4.1	2.4
CCc1ccc(CNC(=O)C2CCC(=O)N2C2CCCCC2)cc1 (configuration not stated)	-4.6	9.0	-0.4	-3.7
Cc1ccc(S(=O)(=O)c2ccccc2)cc1S(=O)(=O)N1CCOCC1	-5.3	-3.4	0.5	2.9
CC1CCC/C(=C\c2ccc(O)cc2)C1=O (configuration not stated)	-3.0	nt	0.0	91.6*
O=C(Nc1cccc(N=Cc2cc(Cl)cc(Br)c2O)c1)c1ccco1	50.1*	40.0	0.4	-7.6
